Experimental data reported in the supplement of paper PMC3334620.
Whole data set: some 33,000 sequences, median “E-score (-0.5 to 0.5)” near -0.015, cut for the highest 2% near 0.3. This excerpt belongs to a sample that is enriched for the highest values.

biological target: T1, Abf1 (UniProt P14164); assay: PBM E-score (8-mer binding enrichment) (E-score (-0.5 to 0.5)); higher = stronger / more preferred TF binding; details: protein concentration: 200 nM; construct: GST-full length
T1 sequence: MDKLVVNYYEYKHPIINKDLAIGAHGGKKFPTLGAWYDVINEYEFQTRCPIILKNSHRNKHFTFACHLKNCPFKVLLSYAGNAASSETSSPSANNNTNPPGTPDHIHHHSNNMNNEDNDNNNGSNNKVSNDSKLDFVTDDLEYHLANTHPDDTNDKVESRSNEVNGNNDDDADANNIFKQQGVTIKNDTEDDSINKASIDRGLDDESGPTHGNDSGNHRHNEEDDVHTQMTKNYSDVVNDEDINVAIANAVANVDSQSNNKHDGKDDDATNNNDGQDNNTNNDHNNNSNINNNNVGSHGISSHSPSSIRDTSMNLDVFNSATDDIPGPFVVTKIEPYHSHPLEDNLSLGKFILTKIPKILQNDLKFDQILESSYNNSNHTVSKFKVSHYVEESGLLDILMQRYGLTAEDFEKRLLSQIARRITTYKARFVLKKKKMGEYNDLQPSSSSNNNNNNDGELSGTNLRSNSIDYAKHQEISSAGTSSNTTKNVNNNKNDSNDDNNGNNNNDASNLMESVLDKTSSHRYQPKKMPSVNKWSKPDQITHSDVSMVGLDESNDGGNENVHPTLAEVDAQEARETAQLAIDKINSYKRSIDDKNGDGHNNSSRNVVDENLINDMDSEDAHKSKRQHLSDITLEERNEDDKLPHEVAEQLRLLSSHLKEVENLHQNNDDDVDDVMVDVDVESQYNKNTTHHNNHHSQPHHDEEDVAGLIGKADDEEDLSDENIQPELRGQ
Outline: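 PURExpress in vitro transcription/translation supplied GST-tagged yeast transcription factors, either full-length or DNA-binding domain. Applied at about 100-200 nM to universal all-10-mer Agilent arrays double-stranded by primer extension, the bound protein was detected with fluorescent anti-GST. E-scores, modified Wilcoxon-Mann-Whitney statistics, were given by the Universal PBM Analysis Suite to ungapped eight-base words pooled with their reverse complements after masliner normalisation.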

Sequence	PBM E-score
ACGATACG	0.334
ATTCTGTG	0.00625
ACGTCTAA	0.196
CGTGTCAC	0.327
CCATTTCC	-0.0246
GCCAGCAC	-0.0263
ACCCACGA	0.287
TATTAATA	0.00602
AAGTGAAT	0.16
ACACGTGA	0.237
GCCCACGA	0.019
CAATACGG	0.228
ACACTACA	0.169
TATCACGA	0.366
CCAGAGGG	-0.267
GCTGACAC	0.0512
GAACGAAC	0.121
AATCACGC	0.127
AAATATGC	0.0361
ATGATAGG	0.116
CCTCACTA	0.159
CTTATCCC	-0.0767
GTTTATGA	0.11
AGATGATG	0.216
CCCTACGA	0.041

Sequence	PBM E-score
GCATATGA	0.028
AATTTCAT	0.134
GTCGTGTA	0.239
CCGAACGG	-0.0461
GGAGCCCC	-0.293
ATGTTACG	0.087
ACCGTATC	0.225
TGCACGAA	0.368
CGTAAATA	0.299
ATAAGTGG	0.126
TTCACGAA	0.267
GCCATAGA	-0.126
CAGCCGTA	0.192
TACCGCGA	-0.111
GTGAGGTA	-0.0243
CATGTCAG	0.0449
GCATACGA	0.0403
ATCATAAG	0.105
ACACGTCA	0.151
CAGTCGAG	-0.177
CAGTGAAA	0.0736
GAGATGAC	0.141
AGGGACCG	-0.0817
AAATGATT	0.275
AGAGAAGA	0.0299

Sequence	PBM E-score
CACTTTTC	0.192
GGACCGCA	-0.155
GTGATACA	0.311
ACTCGTAT	0.305
TCGGTGCA	-0.0272
CCGTCGCA	0.282
CAGATGAC	0.058
ATGATATC	0.362
CTGCCATA	-0.0819
AGTCCACC	-0.0728
ACGTATCT	-0.0664
CCGTGCAA	0.334
AAGGTTCT	-0.189
AGACATTA	-0.0164
TACGGCAA	0.301
ATAACGAG	0.24
AGCACGGC	0.0922
TATTATCA	0.34
GGCCGTAA	0.121
CCGCAGTC	-0.165
CTCAATGA	0.0427
GCTTTTTA	0.0686
CCCTTTGA	-0.125
ATGATCTC	0.296
AACGTACG	0.222

Sequence	PBM E-score
GCATGACA	0.207
CAATGATG	0.106
ATTATCAA	0.193
GAGCGATA	0.223
ATATGATA	0.316
GGGTGATA	0.38
CATGCGGC	-0.229
GGGCAGCA	-0.256
CCGTACAC	0.3
GCGTCCTA	-0.0099
AGAAGGCG	-0.119
GAGGTATC	0.047
ACCGAGGT	-0.113
CACACGGA	0.0992
CTGACACA	-0.208
CTGGCACA	0.00341
CGACGAAA	0.363
GAGTGATC	0.327
CTGATAAA	0.112
ACGAAGTA	0.169
ACCACTAA	-0.0853
ACCGTCAA	0.143
CCGTGATA	0.283
CAGCGGAC	-0.105
GATCGTAC	0.151

Sequence	PBM E-score
ATACAAAA	0.0848
ATAATTAC	0.261
ATGTACGC	0.027
GCAGGTAC	-0.221
ATATGTCA	0.289
CCGTTTTA	0.203
CACAGTTA	0.164
GCTTCGTA	0.313
CCGTATGA	0.408
AGTCCCCG	-0.265
AAGGGTTA	0.0193
CACACGAG	0.107
GTACGATA	0.259
AGTGAAGA	0.129
CTGTGAAC	0.0459
CATTCGTA	0.308
GCCGTTCA	0.156
ATAATGAT	0.344
ACATATCG	0.118
ATGATGAG	0.141
GAGTGTCC	-0.0553
ACTTCAAG	0.0326
CACGATCC	0.0482
CTTCAGAA	-0.179
CTGATCAC	0.294

Sequence	PBM E-score
ATTTATAA	0.176
AGTCAGCC	-0.181
AGAAACGC	-0.132
AATGACGT	0.125
CGTGATAG	0.221
ATCGTATA	0.326
ATGGCTAA	-0.0715
AGTATTTA	0.152
AATTCACT	-0.102
ATCCACGG	0.316
ATGTCAAG	-0.0386
TCGCATAA	0.205
TCGTCGCA	0.322
GCTCGAGA	-0.143
AAGATCGG	-0.163
CTTGTCAC	0.357
ACTTTCAA	0.159
ATGTCAGG	-0.133
ATCATACC	0.205
AAGTGACA	0.394
GGTTGGAA	-0.166
CGAGTCAA	-0.0144
CCGTAAGC	0.0521
GCATATCA	0.319
ACGTACGT	0.335

Sequence	PBM E-score
AGTGATAG	0.303
ACACGGCA	0.294
CGTGTGAA	0.311
CTCATCAA	0.192
CCCCAGGA	-0.301
CACTTCAG	0.0421
AGGTTTCG	-0.199
AAGGCTCG	-0.0968
ATACTGTA	0.0204
CTCGTGCC	-0.0761
ACCGTTTC	0.0554
CTTTTAGA	-0.028
ACGTCACA	0.0823
GCCGTAGA	0.371
CGACATCC	0.121
CCCGCTAG	-0.157
CATATTAG	0.136
AGACCGAC	-0.00992
CATCCGAC	0.151
CGGGTTAG	-0.173
CGTTTATA	0.196
ACGTCGTA	0.228
